The full data set covers some 7,900 targets. This sample favours those with a hit. About 0.6% of all pairs of compound and target were hits. A number with no mark means an inactive call.
Experiments:
Assay in all cases: log2 fold change, soluble protein after heating vs DMSO (PISA); higher = thermal stabilisation; K562 cells, 10 uM, 30 min; active = over 0.2 and 3.5 SD of the protein, either way, in both replicates (recomputed)
saracatinib = compound: CN1CCN(CCOc2cc(OC3CCOCC3)c3c(Nc4c(Cl)ccc5c4OCO5)ncnc3c2)CC1 [saracatinib]
Procedure, shortened: (§1)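 Soluble protein was defined as the supernatant after 21,000xg for 90 min. It came from K562 cells at 2×10^6 cells/mL given 10 μM compound for 30 min, heated in aliquots for 3 min across 48°C-58°C, pooled, and extracted in PBS with 0.5% NP-40 at 4°C, and was quantified by TMTpro 16plex LC-MS/MS with equalised channel sums. Thermal stability against control samples, from duplicates, is reported as log2 fold change.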

sotrastaurin = compound: CN1CCN(c2nc(C3=C(c4c[nH]c5ccccc45)C(=O)NC3=O)c3ccccc3n2)CC1 [sotrastaurin]
Procedure, shortened: as §1

alvocidib = compound: CN1CC[C@H](c2c(O)cc(O)c3c(=O)cc(-c4ccccc4Cl)oc23)[C@H](O)C1 [alvocidib]
Procedure, shortened: as §1

Tubastatin A = compound: CN1CCc2c(c3ccccc3n2Cc2ccc(C(=O)NO)cc2)C1 [Tubastatin A]
Procedure, shortened: as §1

[1] = compound: CNC(=O)C1=CC=CC=C1NC2=NC(=NC=C2Cl)NC3=C(C=C(C=C3)N4CCOCC4)OC
Procedure, shortened: as §1

defactinib = compound: CNC(=O)c1ccc(Nc2ncc(C(F)(F)F)c(NCc3nccnc3N(C)S(C)(=O)=O)n2)cc1 [defactinib]
Procedure, shortened: as §1

rucaparib = compound: CNCc1ccc(-c2[nH]c3cc(F)cc4c3c2CCNC4=O)cc1 [rucaparib]
Procedure, shortened: as §1

[2] = compound: CNc1nc(-c2ccc3c(N)n[nH]c3c2)cc(N2C[C@@H](C(=O)NC3CCCCC3)CC[C@H]2C)n1
Procedure, shortened: as §1

encorafenib = compound: COC(=O)N[C@@H](C)CNc1nccc(-c2cn(C(C)C)nc2-c2cc(Cl)cc(NS(C)(=O)=O)c2F)n1 [encorafenib]
Procedure, shortened: as §1

[3] = compound: COC(=O)[C@H](CCSC)NC(=O)C1=C(C=C(C=C1)NC[C@H](CS)N)C2=CC=CC=C2
Procedure, shortened: as §1

filanesib = compound: CON(C)C(=O)N1N=C(c2cc(F)ccc2F)S[C@@]1(CCCN)c1ccccc1 [filanesib]
Procedure, shortened: as §1

zotarolimus = compound: CO[C@H]1C[C@@H]2CC[C@@H](C)[C@@](O)(O2)C(=O)C(=O)N2CCCC[C@H]2C(=O)O[C@H]([C@H](C)C[C@@H]2CC[C@H](n3cnnn3)[C@H](OC)C2)CC(=O)[C@H](C)/C=C(\C)[C@@H](O)[C@@H](OC)C(=O)[C@H](C)C[C@H](C)/C=C/C=C/C=C/1C [zotarolimus]
Procedure, shortened: as §1

idasanutlin = compound: COc1cc(C(=O)O)ccc1NC(=O)[C@@H]1N[C@@H](CC(C)(C)C)[C@](C#N)(c2ccc(Cl)cc2F)[C@H]1c1cccc(Cl)c1F [idasanutlin]
Procedure, shortened: as §1

alisertib = compound: COc1cc(Nc2ncc3c(n2)-c2ccc(Cl)cc2C(c2c(F)cccc2OC)=NC3)ccc1C(=O)O [alisertib]
Procedure, shortened: as §1

[4] = compound: COc1cc2nc(-c3cc(F)ccc3O)nc(N[C@@H]3CNC[C@H]3C(C)(C)O)c2cc1OC
Procedure, shortened: as §1

gefitinib = compound: COc1cc2ncnc(Nc3ccc(F)c(Cl)c3)c2cc1OCCCN1CCOCC1 [gefitinib]
Procedure, shortened: as §1

[5] = compound: COc1cccc2cc(-c3nc([C@H]4CC[C@H](C(=O)O)CC4)n4ncnc(N)c34)[nH]c12
Procedure, shortened: as §1

lapatinib = compound: CS(=O)(=O)CCNCc1ccc(-c2ccc3ncnc(Nc4ccc(OCc5cccc(F)c5)c(Cl)c4)c3c2)o1 [lapatinib]
Procedure, shortened: as §1

[6] = compound: COC1=CC=C(C=C1)CN2C=CC3=C2C=C(C=C3)C(=O)NO
Procedure, shortened: as §1

pictilisib = compound: CS(=O)(=O)N1CCN(Cc2cc3nc(-c4cccc5[nH]ncc45)nc(N4CCOCC4)c3s2)CC1 [pictilisib]
Procedure, shortened: as §1

UniProt Q15906, sequence (Q15906 whole entry, looked up): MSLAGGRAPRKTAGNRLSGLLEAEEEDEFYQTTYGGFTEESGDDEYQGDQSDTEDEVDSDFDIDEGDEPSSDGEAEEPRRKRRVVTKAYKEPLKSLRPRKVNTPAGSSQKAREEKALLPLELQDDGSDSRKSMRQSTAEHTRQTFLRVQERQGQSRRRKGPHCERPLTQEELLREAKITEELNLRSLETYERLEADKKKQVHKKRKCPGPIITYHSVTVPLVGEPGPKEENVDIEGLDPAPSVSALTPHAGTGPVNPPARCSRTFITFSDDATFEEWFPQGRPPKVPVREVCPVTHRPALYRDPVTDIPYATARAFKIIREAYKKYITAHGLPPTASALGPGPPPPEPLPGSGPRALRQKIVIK
UniProt Q8NEZ2, sequence (Q8NEZ2 whole entry, looked up): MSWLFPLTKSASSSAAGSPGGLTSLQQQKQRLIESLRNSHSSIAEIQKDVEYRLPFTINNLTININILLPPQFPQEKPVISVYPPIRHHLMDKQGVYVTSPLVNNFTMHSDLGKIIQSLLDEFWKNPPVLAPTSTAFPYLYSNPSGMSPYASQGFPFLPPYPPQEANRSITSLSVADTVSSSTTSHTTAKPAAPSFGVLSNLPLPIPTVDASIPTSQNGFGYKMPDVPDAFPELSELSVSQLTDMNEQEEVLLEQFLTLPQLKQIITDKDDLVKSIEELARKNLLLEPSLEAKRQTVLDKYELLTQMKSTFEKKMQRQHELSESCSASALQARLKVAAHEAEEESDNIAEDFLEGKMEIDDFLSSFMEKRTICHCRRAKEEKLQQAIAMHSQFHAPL
UniProt Q7Z7E8, sequence (Q7Z7E8 whole entry, looked up): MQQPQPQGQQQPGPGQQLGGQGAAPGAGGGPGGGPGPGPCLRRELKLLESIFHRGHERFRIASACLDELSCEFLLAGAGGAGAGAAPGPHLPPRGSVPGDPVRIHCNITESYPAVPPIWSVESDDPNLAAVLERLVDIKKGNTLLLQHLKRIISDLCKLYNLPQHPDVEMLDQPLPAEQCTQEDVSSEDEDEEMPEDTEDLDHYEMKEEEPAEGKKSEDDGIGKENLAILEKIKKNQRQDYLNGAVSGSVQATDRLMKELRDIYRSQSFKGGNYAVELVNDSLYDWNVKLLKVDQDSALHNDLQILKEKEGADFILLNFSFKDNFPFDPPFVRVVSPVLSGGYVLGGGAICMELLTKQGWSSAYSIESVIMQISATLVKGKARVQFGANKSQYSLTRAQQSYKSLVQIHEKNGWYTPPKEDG
UniProt P30291, sequence (P30291 whole entry, looked up): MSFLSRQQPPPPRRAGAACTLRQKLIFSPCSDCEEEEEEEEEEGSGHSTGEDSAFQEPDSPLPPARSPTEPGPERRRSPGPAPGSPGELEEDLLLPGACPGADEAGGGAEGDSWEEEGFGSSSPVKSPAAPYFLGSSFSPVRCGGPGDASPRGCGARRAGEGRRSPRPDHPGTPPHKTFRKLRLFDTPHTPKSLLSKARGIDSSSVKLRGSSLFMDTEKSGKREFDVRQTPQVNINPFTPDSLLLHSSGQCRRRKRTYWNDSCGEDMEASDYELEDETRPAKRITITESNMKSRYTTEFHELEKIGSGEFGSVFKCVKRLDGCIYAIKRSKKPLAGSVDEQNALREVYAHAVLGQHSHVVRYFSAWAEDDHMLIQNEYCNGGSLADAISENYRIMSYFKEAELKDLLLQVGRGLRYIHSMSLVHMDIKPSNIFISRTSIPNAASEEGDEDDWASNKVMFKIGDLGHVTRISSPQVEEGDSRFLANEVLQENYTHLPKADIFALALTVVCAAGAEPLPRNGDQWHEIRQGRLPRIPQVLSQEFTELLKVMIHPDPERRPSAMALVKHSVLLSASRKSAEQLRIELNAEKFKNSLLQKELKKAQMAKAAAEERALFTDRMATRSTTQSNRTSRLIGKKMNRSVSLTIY
UniProt Q5BJH2, sequence (Q5BJH2 whole entry, looked up): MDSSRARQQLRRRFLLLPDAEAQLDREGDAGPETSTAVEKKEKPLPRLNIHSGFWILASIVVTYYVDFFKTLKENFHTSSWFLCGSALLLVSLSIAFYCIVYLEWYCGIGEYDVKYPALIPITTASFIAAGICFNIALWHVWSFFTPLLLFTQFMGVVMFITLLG
UniProt Q9HCN3, sequence (Q9HCN3 whole entry, looked up): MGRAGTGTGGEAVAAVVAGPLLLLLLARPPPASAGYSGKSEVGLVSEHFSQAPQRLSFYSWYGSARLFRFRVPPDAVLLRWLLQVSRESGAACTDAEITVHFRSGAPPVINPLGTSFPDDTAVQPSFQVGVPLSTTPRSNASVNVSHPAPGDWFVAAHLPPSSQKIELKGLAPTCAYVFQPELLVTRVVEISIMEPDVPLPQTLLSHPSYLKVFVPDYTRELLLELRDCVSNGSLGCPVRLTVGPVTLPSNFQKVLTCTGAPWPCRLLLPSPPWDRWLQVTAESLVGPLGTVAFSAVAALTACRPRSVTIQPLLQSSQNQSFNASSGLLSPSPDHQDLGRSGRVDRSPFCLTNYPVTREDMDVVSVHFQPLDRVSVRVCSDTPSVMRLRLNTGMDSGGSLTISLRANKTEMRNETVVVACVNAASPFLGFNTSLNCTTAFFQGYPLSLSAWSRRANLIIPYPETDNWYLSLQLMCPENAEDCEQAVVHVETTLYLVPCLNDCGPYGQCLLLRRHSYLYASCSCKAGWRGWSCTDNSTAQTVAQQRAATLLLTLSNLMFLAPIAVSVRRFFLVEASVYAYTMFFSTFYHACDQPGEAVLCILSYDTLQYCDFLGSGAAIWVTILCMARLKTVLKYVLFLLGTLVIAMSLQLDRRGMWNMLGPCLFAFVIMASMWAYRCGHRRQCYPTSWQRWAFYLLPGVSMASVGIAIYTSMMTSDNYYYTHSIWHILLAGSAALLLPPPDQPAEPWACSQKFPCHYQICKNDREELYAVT
UniProt P61960, sequence (P61960 whole entry, looked up): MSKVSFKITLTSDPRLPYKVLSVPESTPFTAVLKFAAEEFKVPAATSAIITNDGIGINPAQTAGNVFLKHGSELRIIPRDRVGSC
UniProt Q14139, sequence (Q14139 whole entry, looked up): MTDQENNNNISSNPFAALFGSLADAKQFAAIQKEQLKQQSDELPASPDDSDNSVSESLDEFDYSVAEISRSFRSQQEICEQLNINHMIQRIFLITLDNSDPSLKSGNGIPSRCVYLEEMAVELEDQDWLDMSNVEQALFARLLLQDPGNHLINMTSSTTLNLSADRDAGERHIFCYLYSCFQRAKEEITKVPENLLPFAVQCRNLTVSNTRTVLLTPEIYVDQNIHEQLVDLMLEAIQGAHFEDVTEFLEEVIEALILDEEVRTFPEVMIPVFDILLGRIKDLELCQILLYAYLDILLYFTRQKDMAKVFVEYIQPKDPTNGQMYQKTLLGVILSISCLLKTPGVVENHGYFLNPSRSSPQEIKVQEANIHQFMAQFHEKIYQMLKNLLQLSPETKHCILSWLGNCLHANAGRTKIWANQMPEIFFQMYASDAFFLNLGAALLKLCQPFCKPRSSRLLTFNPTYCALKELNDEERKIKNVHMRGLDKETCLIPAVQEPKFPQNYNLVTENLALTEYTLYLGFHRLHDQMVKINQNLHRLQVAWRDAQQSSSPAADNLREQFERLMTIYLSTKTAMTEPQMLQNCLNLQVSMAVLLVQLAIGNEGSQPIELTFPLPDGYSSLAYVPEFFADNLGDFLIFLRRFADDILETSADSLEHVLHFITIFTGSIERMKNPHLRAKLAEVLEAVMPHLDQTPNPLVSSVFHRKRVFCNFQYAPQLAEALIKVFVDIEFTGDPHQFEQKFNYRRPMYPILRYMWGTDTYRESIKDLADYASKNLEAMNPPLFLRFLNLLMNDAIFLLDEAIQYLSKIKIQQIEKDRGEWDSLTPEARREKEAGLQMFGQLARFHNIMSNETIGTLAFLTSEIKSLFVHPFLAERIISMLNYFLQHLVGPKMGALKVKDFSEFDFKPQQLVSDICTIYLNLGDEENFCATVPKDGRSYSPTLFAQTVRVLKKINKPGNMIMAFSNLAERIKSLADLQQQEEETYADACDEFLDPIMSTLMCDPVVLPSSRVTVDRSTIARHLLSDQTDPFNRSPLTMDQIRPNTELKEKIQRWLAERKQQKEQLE
UniProt O60701, sequence (O60701 whole entry, looked up): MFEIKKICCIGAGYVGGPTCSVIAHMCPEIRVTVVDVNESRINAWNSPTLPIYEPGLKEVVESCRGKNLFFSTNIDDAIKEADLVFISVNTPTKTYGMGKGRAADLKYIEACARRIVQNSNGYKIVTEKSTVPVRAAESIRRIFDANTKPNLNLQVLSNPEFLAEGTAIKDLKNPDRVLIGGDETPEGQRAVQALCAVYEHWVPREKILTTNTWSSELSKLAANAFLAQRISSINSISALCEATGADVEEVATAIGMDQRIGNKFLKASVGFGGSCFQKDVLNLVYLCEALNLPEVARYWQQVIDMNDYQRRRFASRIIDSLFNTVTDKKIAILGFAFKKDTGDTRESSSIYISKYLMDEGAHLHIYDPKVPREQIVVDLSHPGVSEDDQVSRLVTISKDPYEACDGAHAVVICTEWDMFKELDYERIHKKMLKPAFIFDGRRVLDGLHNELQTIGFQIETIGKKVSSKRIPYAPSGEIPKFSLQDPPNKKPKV
UniProt Q8N2K1, sequence (Q8N2K1 whole entry, looked up): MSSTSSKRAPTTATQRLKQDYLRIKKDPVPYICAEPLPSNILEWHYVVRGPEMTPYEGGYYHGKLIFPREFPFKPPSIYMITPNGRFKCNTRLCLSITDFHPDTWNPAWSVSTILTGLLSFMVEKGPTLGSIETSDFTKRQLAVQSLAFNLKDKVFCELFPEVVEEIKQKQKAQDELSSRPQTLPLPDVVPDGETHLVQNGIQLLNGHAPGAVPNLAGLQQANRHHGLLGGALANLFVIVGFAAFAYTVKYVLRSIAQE
UniProt P51668, sequence (P51668 whole entry, looked up): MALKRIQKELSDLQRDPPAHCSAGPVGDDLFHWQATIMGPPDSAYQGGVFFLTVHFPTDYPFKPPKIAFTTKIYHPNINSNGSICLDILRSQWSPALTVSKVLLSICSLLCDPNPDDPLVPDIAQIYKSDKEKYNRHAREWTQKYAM

Target	log2 fold change (saracatinib)	log2 fold change (sotrastaurin)	log2 fold change (alvocidib)	log2 fold change (Tubastatin A)	log2 fold change [1]	log2 fold change (defactinib)	log2 fold change (rucaparib)	log2 fold change [2]	log2 fold change (encorafenib)	log2 fold change [3]	log2 fold change (filanesib)	log2 fold change (zotarolimus)	log2 fold change (idasanutlin)	log2 fold change (alisertib)	log2 fold change [4]	log2 fold change (gefitinib)	log2 fold change [5]	log2 fold change (lapatinib)	log2 fold change [6]	log2 fold change (pictilisib)
VPS72 isoform 2 (UniProt Q15906)	-0.094	0.004	0.042	-0.011	-0.021	-0.016	0.28	-0.082	-0.053	-0.019	0.084	-0.008	0.062	-0.066	-0.047	0.033	-0.094	0.012		
TMEM128 (UniProt Q5BJH2)	0.083	0.01	-0.082	-0.011	-0.023	-0.045	0.019	-0.062	-0.006	-0.006	0.152	-0.181	0.035		0.025	0.076		-0.068	-0.065	
UBE2Q1 (UniProt Q7Z7E8)	-0.023	-0.001	-0.069	0.027	0.05	-0.143	-0.008	0.048	0.04	-0.017	-0.042	0.022	0.006	-0.055	0.012	-0.02	-0.044	0.01	-0.09	0.039
UFM1 isoform 2 (UniProt P61960)	0	0.044	-0.037	-0.158	0.022	-0.065	-0.114	-0.024	0.01	-0.082	-0.12	-0.048	0	-0.067	-0.085	0.027	0.008	-0.052		-0.062
VPS37A (UniProt Q8NEZ2)	-0.043	-0.087	0.015	0.002	0.07	-0.164		0.065		0.138	-0.011	0.107	0.002	-0.054	0.001	0.05	0.024	-0.035	-0.046	0.058
UBXN10 (UniProt Q96LJ8)	0.111	0.122	-0.021	0.036	-0.152	0.254	-0.05	-0.049	-0.074	0.014	0.038	-0.049		0.016	-0.071	-0.079	-0.11	0.097	0.059	-0.008
UBE2J2 isoform 3 (UniProt Q8N2K1)	0.07	0.044	-0.226	0.091	-0.114	-0.061	0.081	0.055	0.014	-0.053	0.146	-0.031	0.092		0.134			-0.07		-0.145
UBE4A isoform 2 (UniProt Q14139)	-0.024	-0.148	0.145	-0.009	0.006	-0.017	0.021	-0.079	0.03	-0.078	-0.023	-0.003	0.008	-0.003	-0.024	-0.056	-0.073	0.022	0.037	0.016
WEE1 (UniProt P30291)	0.068	0.007	0.084	0.117	0.075	-0.029		-0.052		0.082	0.217	-0.068	0.356	-0.322	0.039	-0.083	-0.615	0.125	-0.157	-0.095
UGDH (UniProt O60701)	-0.036	-0.284 (active)	-0.273	0.004	-0.085	-0.209	-0.089	0.074	0.087	-0.038	0.001	0.053	-0.043	0.067	0.04	0.118	0.059	-0.036	0.164	0.022
VARS2, A0A0G2JL52	0.007	-0.019	-0.005	-0.026	-0.019	-0.005	0.02	0.012	-0.004	-0.041	-0.078	0.001	-0.04	-0.01	-0.017	-0.009	0.064	0.022	0.061	0.024
TMEM8A (UniProt Q9HCN3)	0.059	-0.099	-0.009	0.108	-0.042	-0.039	0.004	0.02	0.037	-0.191	0.188	-0.093		-0.153	-0.008	-0.038	0.085	0.065		0.121
VPS13B (UniProt Q7Z7G8)	0.033	0.016	-0.003	0.032	-0.002	0.009	-0.039	-0.016	0.031	-0.01	-0.11	-0.007	0.025	0.07	-0.111	0.019	0.07	-0.018	0.019	0.057
WASHC5 (UniProt Q12768)	0.007	-0.02	-0.042	0.047	0.062	-0.032	0.045	-0.009	0.033	-0.033	-0.017	0.043	0.034	-0.088	0.083	0.044	-0.021	-0.024	-0.059	-0.05
UBE2D1 (UniProt P51668)	0.03	0.056	-0.055	-0.058	-0.035	-0.016	0.006	-0.105	0.01	-0.047	-0.003	-0.006	-0.083	0.094	0.137	-0.012	0.002	-0.063		0.021
UBE3D (UniProt Q7Z6J8)	0.027	-0.007	-0.059	-0.043	-0.058	-0.003	0.161	-0.064	0.005	-0.108	0.08	-0.033	-0.009	-0.088	-0.022	0.035	0.009	-0.069	-0.005	0.139
ULBP1 (UniProt Q9BZM6)	-0.027	-0.175	0.005	0.016	-0.096	0.064		0.07		0.048	0.071	0.022	0.036	-0.023	0.164		0.001	0.002		

Reference: the supplement of paper PMC10849652
